Active and inactive are the calls of the source.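 How the source made its calls, unless noted: active means inhibition at or above 50% at 10 µM; inactive means inhibition below 50%.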
Assays:
[1] = inhibitors of TNFa-induced NFkB p65 translocation, primary screen, imaging, HUVEC, MLSMR starter and 10KST1 sets (AID 438;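 active means inhibition above 20% together with a positive visual image hit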;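 further: compound added about 3h40 before a 20 min TNFalpha stimulation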;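 on inhibition: signal is the nuclear over cytoplasmic p65 intensity ratio per well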); conditions: HUVEC TNFa-induced p65 nuclear translocation; cell count: measured here: nuclei count (cytotoxicity indicator), at 2.08 µM; inhibition: at 2 µM, stronger effect = higher value, 0% TNFa-plus-vehicle, 100% no-TNFa wells
[2] = inhibitors of mutant huntingtin aggregation, primary screen, imaging, exon1htt(103Q)mCFP cells, high-content imaging (AID 483;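 active means visual image review flags a hit and inhibition of aggregation exceeds 20%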;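 further: compound exposure lasted 3 days before fixation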;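 on nuclei count: percent of the per-plate median nuclei count of sample wells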); conditions: exon1htt(103Q)mCFP cell line, aggregate imaging, at 2 µM; inhibition of aggregation: stronger effect = higher value; nuclei count: measured here: cell count, toxicity
[3] = inhibitors of E-selectin induction by TNFa, primary screen, imaging, HUVEC, immunofluorescence, MLSMR starter and 10KST1 sets (AID 487;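 active means visually confirmed hit in the image check and inhibition above 20%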;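 on inhibition: signal is fraction of cell area covered by stained E-selectin grains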;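 on nuclei count: 100% = median nuclei count of all wells on the same plate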); conditions: HUVEC TNFalpha-induced E-selectin immunofluorescence imaging, at 2 µM; inhibition: stronger effect = higher value; nuclei count: measured here: cell number, toxicity
[4] = target: Voltage-gated potassium channel subunit beta-2 (Rattus norvegicus) (UniProt P62483); assay: KvBeta enzyme negative modulators, primary screen, biochemical, NADPH fluorescence (AID 622;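 active means fluorescence slope higher than the sample average by over 3 SD, cut at about -0.22 in these data, passing the limit was not always enough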;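 further: slope of raw intensity against log time taken from 70 to 1610 s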); conditions: recombinant KvBeta, 4-cyanobenzaldehyde reduction, at 10 µM, stronger effect = higher value
[5] = target: Voltage-gated potassium channel subunit beta-2 (Rattus norvegicus) (UniProt P62483); assay: KvBeta positive modulators, primary screen, biochemical, NADPH fluorescence (AID 623;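 active means NADPH fluorescence slope more negative than the mean of all samples by about 3 SD, 99.7% confidence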;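 further: fluorescence intensity change per second fitted from 20 to 320 s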); conditions: Recombinant KvBeta, NADPH fluorescence decrease slope, 10 min; at 10 µM; stronger effect = lower value
[6] = target: Alpha-2C adrenergic receptor (Homo sapiens) (UniProt P18825); assay: modulators of alpha2C/GIRK thallium flux, primary screen, cell-based, HEK293 alpha2C/GIRK1/2 (AID 624;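 active means fluorescence slope after compound addition differing from the mean of all screened samples at 99.7% confidence, in either direction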;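 further: slope of fluorescence ratio to pre-addition baseline per second over 15 to 24 s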); conditions: thallium flux BTC fluorescence, at 10 µM, actives lie on both sides
[7] = inhibitors of Sendai virus-induced IRF3 signaling, primary screen, TLR/RLR signaling modifier project, cell-based, Sendai virus stimulus, luciferase, 10K MLSCN set (AID 602276); conditions: HEK293 RL24 IRF3 luciferase reporter, at 10 µM, stronger effect = higher value;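 further: firefly luciferase from ISG56 promoter only with Renilla not read in this screen; 0% = Sendai virus plus DMSO and 100% = medium plus DMSO without virus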
[8] = inhibitors of poly I:C-induced TLR3 signaling, primary screen, cell-based, poly I:C stimulus, luciferase, 10K MLSCN set (AID 602277;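 active means inhibition of the reporter signal at or above 50%; inactive means inhibition below 50%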); conditions: HEK293-TLR3 RL24 IRF3 luciferase reporter, at 10 µM, stronger effect = higher value

Sequence of Alpha-2C adrenergic receptor (Homo sapiens) (P18825 whole entry, looked up): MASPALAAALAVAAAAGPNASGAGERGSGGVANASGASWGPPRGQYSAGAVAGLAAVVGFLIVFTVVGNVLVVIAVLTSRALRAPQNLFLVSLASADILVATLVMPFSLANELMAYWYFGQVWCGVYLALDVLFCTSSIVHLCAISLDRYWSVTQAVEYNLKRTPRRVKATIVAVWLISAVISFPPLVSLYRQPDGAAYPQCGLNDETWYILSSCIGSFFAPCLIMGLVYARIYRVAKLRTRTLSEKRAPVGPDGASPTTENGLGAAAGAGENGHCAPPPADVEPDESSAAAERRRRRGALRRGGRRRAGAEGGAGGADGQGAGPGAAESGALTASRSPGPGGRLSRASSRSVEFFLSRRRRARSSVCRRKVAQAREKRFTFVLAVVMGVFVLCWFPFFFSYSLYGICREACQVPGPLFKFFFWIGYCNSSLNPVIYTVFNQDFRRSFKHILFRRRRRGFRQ
Sequence of Voltage-gated potassium channel subunit beta-2 (Rattus norvegicus) (P62483 whole entry, looked up): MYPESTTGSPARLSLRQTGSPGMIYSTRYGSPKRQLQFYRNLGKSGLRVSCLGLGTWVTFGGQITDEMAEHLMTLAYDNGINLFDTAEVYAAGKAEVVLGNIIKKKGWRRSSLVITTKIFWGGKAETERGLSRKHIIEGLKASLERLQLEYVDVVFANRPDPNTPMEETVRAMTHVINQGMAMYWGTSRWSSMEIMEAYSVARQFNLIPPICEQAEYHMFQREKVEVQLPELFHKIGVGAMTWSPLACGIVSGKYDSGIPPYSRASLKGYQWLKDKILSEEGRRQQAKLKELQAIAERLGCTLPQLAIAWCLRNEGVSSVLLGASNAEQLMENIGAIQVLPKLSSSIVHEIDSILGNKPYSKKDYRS

Structure (SMILES) | cell count [1] | inhibition [1] | inhibition of aggregation [2] | nuclei count [2] | inhibition [3] | nuclei count [3] | fluorescence slope [4] | NADPH fluorescence slope [5] | slope [6] | inhibition [7] | inhibition [8]
Cc1oc2cc3c(C(=O)OCCN(C)C)c(C)oc3cc2c1C(=O)OCCN(C)C | 445 | -6% (inactive) | -22.9% (inactive) | 95.2% | -44.7% (inactive) | 92.4% | -0.412 (inactive) | -3.3e-05 (inactive) | 0.00351 (inactive) | 48.3% (inactive) | 99.1% (active)
CSC1=C(C#N)C(c2ccc(Cl)cc2)C2=C(CC(C)(C)CC2=O)N1 (centres undefined) | 391 | -3.3% (inactive) | 29.1% (inactive) | 81.5% | -5.3% (inactive) | 108% | -0.416 (inactive) | 5.8e-06 (inactive) | 0.00657 (inactive) | 1.71% (inactive) | 24.5% (inactive)
COC(=O)C1CCN(C(=O)NC(C)(C)C)CC1 | 307 | -4.5% (inactive) | 14.5% (inactive) | 82.1% | -37.4% (inactive) | 99.6% | -0.618 (inactive) | -4.3e-05 (inactive) | 0.00637 (inactive) | 5.02% (inactive) | 14.9% (inactive)
COc1cc2c(=O)n(Cc3ccccc3)c(=O)n(CC(=O)NCc3ccco3)c2cc1OC | 358 | 3.5% (inactive) | -3.1% (inactive) | 107% | -319% (inactive) | 109% | -0.37 (inactive) | 9e-06 (inactive) | 0.0075 (inactive) | 23.8% (inactive) | 21.5% (inactive)
CC(=O)N1CCc2cc(Br)cc(S(=O)(=O)NCCCN3CCCC(C)C3)c21 (centres undefined) | 379 | 0.3% (inactive) | -1.8% (inactive) | 104% | -170% (inactive) | 96% | -0.47 (inactive) | 1.8e-05 (inactive) | 0.00613 (inactive) | -7.41% (inactive) | 12.2% (inactive)
CN(C)CCCOC(=O)CCc1ccccc1 | 317 | -11.5% (inactive) | 4.5% (inactive) | 95.6% | -26.3% (inactive) | 111% | -0.312 (inactive) | -3.9e-05 (inactive) | 0.00462 (inactive) | -0.368% (inactive) | 5.94% (inactive)
Cc1cc2ncn(C(=O)c3c(-c4ccccc4)noc3C)c2cc1C | 202 | -15.9% (inactive) | -7.9% (inactive) | 85.7% | 25.9% (inactive) | 99.7% | -0.433 (inactive) | -2.6e-06 (inactive) | 0.00548 (inactive) | 5.72% (inactive) | 18.2% (inactive)
CC(C)CCNC(=O)C(C)N(Cc1ccc(F)cc1)C(=O)c1ccc(CN2CCCCC2)o1 (centres undefined) | 327 | -11.2% (inactive) | 28.1% (active) | 75.3% | 2.1% (inactive) | 106% | -0.284 (inactive) | -6e-05 (inactive) | 0.00436 (inactive) | 7.35% (inactive) | 14% (inactive)
Cc1ccc(NC(=O)c2cc(-c3ccc(C)o3)nc3ccccc23)nc1 | 414 | 6.3% (inactive) | -7.9% (inactive) | 113% | 21.6% (inactive) | 106% | -0.12 (active) | 9.6e-06 (inactive) | 0.00591 (inactive) | -2.84% (inactive) | -17% (inactive)
COC(=O)CN1C(=O)C(O)(CC(=O)c2ccc(Cl)cc2)c2ccccc21 (centres undefined) | 605 | -0.8% (inactive) | -5.5% (inactive) | 110% | -40.7% (inactive) | 102% | -0.372 (inactive) | 2.5e-05 (inactive) | 0.00594 (inactive) | 17.2% (inactive) | 36% (inactive)
CC(=O)N(CCN(C(C)=O)c1ccccc1)c1ccccc1 | 448 | -1.1% (inactive) | 4% (inactive) | 80.2% | 12.5% (inactive) | 88.5% | -0.454 (inactive) | 7e-05 (inactive) | 0.00518 (inactive) | 13.8% (inactive) | 17.2% (inactive)
Cc1cnc(C(=O)OCC(=O)Nc2ccc(Oc3ccccc3)cc2)cn1 | 566 | -16.3% (inactive) | -29.2% (inactive) | 107% | -1.5% (inactive) | 122% | -0.367 (inactive) | -8.3e-06 (inactive) | 0.00457 (inactive) | -29.5% (inactive) | -39.7% (inactive)
CN1CCN(C(=O)C2CCN(S(=O)(=O)c3ccc4c(c3)oc(=O)n4C)CC2)CC1 | 554 | -4.7% (inactive) | 8.3% (inactive) | 100% | -22% (inactive) | 116% | -0.59 (inactive) | -2.4e-05 (inactive) | 0.00694 (inactive) | 8.49% (inactive) | 23.9% (inactive)
CCc1c(C)nc2ncnn2c1N1CCC(C(=O)NCc2cccc(OC)c2)CC1 | 716 | -5.5% (inactive) | -13.4% (inactive) | 66% | -34.8% (inactive) | 116% | -0.499 (inactive) | -4.5e-05 (inactive) | 0.00565 (inactive) | 5.24% (inactive) | 1.67% (inactive)
